LmPK inhibitor – qHTS Assay for Inhibitors of Leishmania Mexicana Pyruvate Kinase (LmPK). 290,000 compounds, 0.37% hits. purified LmPK, Kinase-Glo ATP luminescence, 1 h. Q27686. Potency, µM (doses to about 57.5 µM), usual class: inhibitors
Target sequence (Q27686 whole entry, looked up): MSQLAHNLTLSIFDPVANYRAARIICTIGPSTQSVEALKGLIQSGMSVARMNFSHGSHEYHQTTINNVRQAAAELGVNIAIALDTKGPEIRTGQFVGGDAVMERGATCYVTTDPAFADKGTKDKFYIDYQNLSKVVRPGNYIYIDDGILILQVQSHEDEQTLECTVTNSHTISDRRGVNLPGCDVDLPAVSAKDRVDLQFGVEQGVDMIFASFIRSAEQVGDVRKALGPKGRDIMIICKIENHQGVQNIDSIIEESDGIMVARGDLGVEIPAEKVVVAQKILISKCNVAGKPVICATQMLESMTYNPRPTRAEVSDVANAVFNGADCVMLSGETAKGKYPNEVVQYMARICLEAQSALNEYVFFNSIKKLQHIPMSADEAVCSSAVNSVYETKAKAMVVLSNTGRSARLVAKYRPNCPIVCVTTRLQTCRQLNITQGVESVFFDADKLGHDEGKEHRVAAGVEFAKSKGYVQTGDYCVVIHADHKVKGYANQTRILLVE
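Kinase-Glo luminescence read after 1 h RT reaction of 0.1 nM LmPK with 0.5 mM PEP and 0.1 mM ADP. Activity scaled between uninhibited and enzyme-free controls.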
CHX counter – Cycloheximide Counterscreen for Small Molecule Inhibitors of Shiga Toxin | 300,000 compounds, 12% hits | max response, % | AID 2314, 2010 | cell reporter, cycloheximide protein synthesis inhibition counterscreen; in the data active means max response mostly above about 13%, no sharp cut-off; inactive means mostly below about 14%; further: read at 38.3 µM for the half of the compounds with a filed dose
TbPYK inhibitor – qHTS of Trypanosoma Brucei Inhibitors; pyruvate kinase (Trypanosoma brucei), Q57TT1; TbPYK enzyme, Kinase-Glo Plus ATP luminescence, 45 min; Potency, µM (top dose mostly 76.8 µM), most hits filed as inhibitors; 410,000 compounds, 0.12% hits; further: nearly all actives have a fitted effect of over 50% in size
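T. brucei PYK with substrate was exposed to pin-transferred compounds across a concentration series, then started with 130 uM ADP (final). After 45 min at room temperature, Kinase-Glo Plus luminescence was read, normalized and curve-fitted.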
Giardia FBPA inh – qHTS Assay for Inhibitors of Fructose-1,6-bisphosphate Aldolase from Giardia Lamblia. 290,000 compounds, 0.71% hits. purified Giardia FBPA. AID 2451, 2010. A8B2U2. Potency, µM (highest dose often 59.6 µM), actives largely listed as inhibitors; further: nearly all actives have a fitted effect of over 55% in size
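Giardia FBPA (40 nM reagent) was preincubated 10 min at RT with compound (up to 57.5 uM final), then substrate plus GAPDH/TPI/NAD/arsenate coupling system with diaphorase/resazurin was added; resorufin fluorescence (525/598 nm) was read after 20 min.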
RE007 growth inh – qHTS Assay for Inhibitors of the HIV-1 protein Vpr | S. pombe RE007 Vpr strain, BacTiter-Glo ATP luminescence, 24 h | 360,000 compounds, 0.21% hits | Potency, µM (series often up to 92.2 µM), actives largely listed as inhibitors; active means well fitted falling curve with a large enough effect; inconclusive means small, poorly fitted or top-dose-only effect; inactive means no such curve, though single readings can be large or run the other way; further: nearly all actives have a fitted effect of over 50% in size
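Fission yeast strain RE007, carrying one chromosomally integrated HIV-1 vpr copy, was seeded at OD 0.01 in PMG+AL medium with 23 nL pinned compound. After 24 h at 30 °C and 99% humidity, viability was read by BacTiter-Glo luminescence.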
Shiga inhibitor – A qHTS for Small Molecule Inhibitors of Shiga Toxin; Vero cells, Shiga toxin protein synthesis inhibition reporter; inhibition, % at 38.7 µM; 290,000 compounds, 9.2% hits; AID 2315, 2010; in the data active means inhibition mostly above about 28%, no sharp cut-off; inactive means mostly below about 43%
Of the large screens only hits and unclear results are named; the others gave an inactive call. Shown is part of a subset that was picked to be rich in hits. Unless noted, the call rests on the fitted dose curve; in most records, active means well fitted curve in the direction sought with a large enough effect; inconclusive means small, poorly fitted or top-dose-only effect, or another doubt; inactive means no such curve, though single readings can be large; an effect the other way counts as inactive or inconclusive.

Cn1c(CNc2ccc(Br)cc2)nc2ccccc21	CHX counter 40, RE007 growth inh inconclusive, Shiga inhibitor 114
Cc1cc(-c2c(C)[nH]n(-c3ccc(Cl)cc3)c2=O)n[nH]1	CHX counter 27
COc1ccccc1C(=O)NNC(=O)c1cccc(F)c1	LmPK inhibitor inconclusive, CHX counter 50.7, Shiga inhibitor 88.0
O=C(NCc1ccccc1)C(=O)Nc1c2c(nn1-c1ccccc1)CSC2	none (no result: LmPK inhibitor, CHX counter, Giardia FBPA inh, RE007 growth inh, Shiga inhibitor)
O=C(Nc1ccc(Br)cn1)c1ccc(Cl)s1	CHX counter 54, Shiga inhibitor 84
O=C1S/C(=C\C=C\c2ccco2)C(=O)N1c1ccc(O)cc1	CHX counter 43, Giardia FBPA inh inconclusive, Shiga inhibitor 71
O=C(NCc1cccnc1)Nc1cccc(F)c1	none
COc1ccccc1-c1noc(-c2ccc(N3CCOCC3)c([N+](=O)[O-])c2)n1	none (no result: LmPK inhibitor, CHX counter, Giardia FBPA inh, RE007 growth inh, Shiga inhibitor)
O=C(c1cn(-c2ccc(Cl)c(Cl)c2)nn1)C1CC1	CHX counter 37, Shiga inhibitor 51
CC1=C(C(=O)N2CCN(c3cc(C)ccc3C)CC2)C2(CCC(C)CC2)OC1=O (stereo unspecified)	none (no result: RE007 growth inh)
Clc1cccc(-c2nnc(-c3ccccc3)o2)c1	LmPK inhibitor 25.1µM, CHX counter 36.5, RE007 growth inh 20µM, Shiga inhibitor 59.1
CCOC(=O)c1sc(=NC(=O)CCS(=O)(=O)c2ccccc2)n(C)c1C	none
CCc1cccc(CC)c1NC(=O)CSc1nc2ccc(N3C(=O)C4C5C=CC(C5)C4C3=O)cc2s1 (stereo unspecified)	none
ClCc1nnc(-c2ccccc2)o1	none
CCOCCn1c(-c2ccc(OC)cc2)nc2ccccc21	none
O=C(Cc1ccc(-c2ccccc2)cc1)Nc1ccccc1	CHX counter 22
CN(C)Cc1ccccc1-c1nc(NC2CCNCC2)c2ccccc2n1	none (no result: LmPK inhibitor, CHX counter, TbPYK inhibitor, RE007 growth inh, Shiga inhibitor)
COc1ccccc1N(Cc1ccccc1)S(=O)(=O)c1cccc(C(=O)Nc2ccc(C(C)=O)cc2)c1	CHX counter 46, Shiga inhibitor 44
N#CCCCS(=O)(=O)c1ccccc1	none (no result: LmPK inhibitor, CHX counter, TbPYK inhibitor, RE007 growth inh, Shiga inhibitor)
COCCNC(=O)c1cc2sc3ccccc3c2s1	CHX counter 58, Shiga inhibitor 89
O=C(CSc1nc2cc(Cl)ccc2o1)N1CCOCC1	none
C=CCNC(=O)c1nn2cccnc2c1Cl	none
O=C(NNC(=O)C1CC=CCC1)c1ccccc1Cl (stereo unspecified)	CHX counter 20
C/C(=N\OCC(=O)Nc1ccccc1C(=O)O)c1cccs1	CHX counter 34, Giardia FBPA inh inconclusive, Shiga inhibitor 98
Cc1cc(C)c(C)c(S(=O)(=O)NCc2ccc(C(=O)N3CCCC3)cc2)c1C	none
CCN(CC)c1ccc(/C=N/NC(=O)c2c(Cl)cnn2C)c(O)c1	CHX counter 44.1, RE007 growth inh inconclusive, Shiga inhibitor 55.7
CCOC(=O)C1(CCc2ccccc2)CCN(C(=O)C(C)n2cncn2)CC1 (stereo unspecified)	none
N#CCSc1ncccc1-c1nc2ccccc2[nH]1	RE007 growth inh inconclusive, Shiga inhibitor 30
C/C(=N\NC(=O)C1CC1c1ccccc1)c1cccs1 (stereo unspecified)	none
CC(=O)Nc1cccc(-c2csc(Nc3ccccn3)n2)c1	CHX counter 45, Shiga inhibitor 90
CC1CN=C(NS(=O)(=O)c2ccccc2)N1 (stereo unspecified)	none (no result: LmPK inhibitor, CHX counter, Giardia FBPA inh, Shiga inhibitor)
COc1ccc(C(=O)Nn2c(C)nc3ccccc3c2=O)cc1[N+](=O)[O-]	none
COc1ccc(-c2cnc(C(O)c3ccc(C(C)(C)C)cc3)[nH]2)cc1 (stereo unspecified)	none (no result: LmPK inhibitor, CHX counter, Giardia FBPA inh, Shiga inhibitor)
CCn1cc(C(=O)N[C@@H](CCSC)C(=O)NCCCOC)c(=O)c2cc3c(cc21)OCO3	none
C=CCn1c(SCCN)nnc1-c1cccc(S(=O)(=O)N2CCOCC2)c1	none (no result: LmPK inhibitor, CHX counter, Giardia FBPA inh, Shiga inhibitor)
COc1ccc2cc3cc(C(=O)NCCCN4CCC(C)CC4)oc3nc2c1	CHX counter 43, Shiga inhibitor 128 (no result: Giardia FBPA inh)
O=C(C[n+]1ccc(Cc2ccccc2)cc1)Nc1ccccc1	Shiga inhibitor 39
COc1ccc(S(=O)(=O)N2CCN(CC(=O)Nc3ccc(Cl)c(C(F)(F)F)c3)CC2)cc1	none (no result: LmPK inhibitor, CHX counter, Giardia FBPA inh, RE007 growth inh, Shiga inhibitor)
CCc1nn(CC(=O)N2CCN(c3ccc(OC)cc3)CC2)c(=O)c2cc3occc3n12	none (no result: Giardia FBPA inh)
Cc1cc(NC(=O)Nc2ccccc2F)ccc1Br	CHX counter 55, Shiga inhibitor 77
O=C1CCC(=O)N1OCCCOc1ccc(Br)cc1Cl	CHX counter 30
CC(=O)Nc1ccc(C(=O)NC2CCSc3ccccc32)cc1 (stereo unspecified)	CHX counter 14
COC(=O)c1ccc(C(NC(=O)OCc2ccccc2)/C(=C/[C@@H](C)C(=O)NCc2ccncc2)c2cccnc2)cc1 (stereo partly specified)	none (no result: LmPK inhibitor, CHX counter, TbPYK inhibitor, RE007 growth inh, Shiga inhibitor)
CCCN(CCC)C(=O)Cn1c(=O)n(-c2ccc(OC)cc2OC)c(=O)c2c3c(sc21)CCC3	none (no result: LmPK inhibitor, CHX counter, Giardia FBPA inh, RE007 growth inh, Shiga inhibitor)
COc1cc(OC)c(/C=N/NC(=O)c2ccc(Cn3nc([N+](=O)[O-])cc3C)cc2)c(OC)c1	none
CCN(CC)C(=O)Cn1c(SCC(=O)Nc2ccc(C)c(C)c2)nc2ccccc21	none (no result: LmPK inhibitor, CHX counter, Giardia FBPA inh, RE007 growth inh, Shiga inhibitor)
CN(C)/C=N/C(=S)Nc1ccc(Cl)c(Cl)c1	CHX counter 40, RE007 growth inh inconclusive, Shiga inhibitor 111
CCC(=O)Nc1ccc2ccccc2c1	none
COc1ccc(C(CNC(=O)c2ccc(-c3ccccc3)cc2)N(C)C)cc1OC (stereo unspecified)	CHX counter 10
Cc1ccccc1C(=O)Nc1nnc(-c2ccco2)s1	CHX counter 38, Shiga inhibitor 69
CN(C)S(=O)(=O)c1cccc(-c2nnc(-c3ccccc3)o2)c1	CHX counter 44.1, Shiga inhibitor 73.4
Cc1onc(-c2ccccc2Cl)c1C(=O)NCc1nnnn1-c1ccc(F)cc1	none (no result: LmPK inhibitor, CHX counter, Giardia FBPA inh, Shiga inhibitor)
CO/N=C/c1ccc(Sc2ccccc2)c([N+](=O)[O-])c1	none
Cn1ccnc1-c1nnn(-c2ccc(Cl)c(Cl)c2)n1	none (no result: LmPK inhibitor, CHX counter, Giardia FBPA inh, Shiga inhibitor)
CC(=O)Nc1ccc(-c2csc(Nc3cc(C)ccn3)n2)cc1	CHX counter 49, Shiga inhibitor 78
Cc1ccccc1/C=N\NC(=O)c1csnn1	CHX counter 60, Shiga inhibitor 112
O=C(NCC(O)c1ccccc1)Nc1cccs1 (stereo unspecified)	CHX counter 24
CCN(CC)c1ccc(N=Nc2nn(C)c(C)c2[N+](=O)[O-])cc1	CHX counter 65, Shiga inhibitor 87
Cc1cccc(OCCC(=O)NCC(=O)Nc2cccc(C)c2C)c1	Giardia FBPA inh 16µM
COc1cc(SC)ccc1C(=O)Nc1ccc2c(c1)OCO2	CHX counter 37.4, Shiga inhibitor 71.5
